The compounds below were run on CDK2.

Question: Which Kinases covered does the source give for `O=C(Nc1n[nH]c2nc(-c3ccc(O)cc3)c(Br)cc12)C1CC1` [SB-725317] here?
Answer: CDK2

Question: How did the Kinases covered turn out when `NS(=O)(=O)c1ccc(Nc2ncc(-c3ccccc3)o2)cc1` [GW572399X] was run?
Answer: CDK2

Question: With `NS(=O)(=O)c1ccc(N/N=C2\C(=O)Nc3ccc(C(=O)NCc4ccncc4)cc32)cc1` [GW300657X] as the compound, how does the Kinases covered read?
Answer: CDK2

Question: How did the Kinases covered turn out when `NS(=O)(=O)c1ccc(N/N=C2\C(=O)Nc3ccc(-c4cnco4)cc32)cc1` [GW276655] was run?
Answer: CDK2

Question: For `NS(=O)(=O)c1ccc(N/N=C2\C(=O)Nc3ccc(Cl)cc32)cc1` [GW280670X], which Kinases covered is on record?
Answer: CDK2

Question: For `CC(C)COC(=O)c1ccc2c(c1)/C(=C/Nc1ccc(S(N)(=O)=O)cc1)C(=O)N2` [GW416981X], which Kinases covered is on record?
Answer: CDK2
